30 compounds from the supplement of paper PMC6518042 can be followed below.

Values without a mark were called inactive.

One assay concerns Pectobacterium parmentieri SCC3193. The assay can be described thus: DuctApe activity index (growth/respiration on compound as sole nutrient source, blank-subtracted) (activity index (0-3)); higher = stronger utilization of the compound, active = 3 or more. The note with it: nutrient role (plate category): carbon. The procedure:
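Biolog Phenotype Microarray plates PM1, PM2A (carbon), PM3 (nitrogen) and PM4 (phosphorus/sulfur) inoculated with P. parmentieri SCC3193 in M9-C minimal salts medium with Biolog dye A, and read in the OmniLog for 46 h. Each well was tested in triplicate and the experiment was run twice. DuctApe computed a blank-subtracted activity index (AV, 0-3) from the mean curves; growth is positive at AV >= 3 and negative at AV <= 2.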
As for `CC(C)C[C@H](N)C(=O)O` [L-Leucine], the DuctApe activity index is 1.

For the compound `N[C@@H](CC(=O)O)C(=O)O` [L-Aspartic acid], the DuctApe activity index is 3 (active).

As to `OC1OC[C@@H](O)[C@@H](O)[C@@H]1O` (stereo partly drawn) [D-Arabinose], the DuctApe activity index is 1. As to `OC[C@H](O)C(O)[C@@H](O)CO` [L-Arabitol], the DuctApe activity index was 0. Turning to `O=C(O)Cc1cccc(O)c1` [m-Hydroxyphenyl Acetic acid], the DuctApe activity index is 0.

As to `OC[C@H]1OC(O)[C@@H](O)[C@@H](O)[C@@H]1O` (stereo partly drawn) [D-Mannose], the DuctApe activity index was 3 (active). In the case of `OCC1(O)OC[C@@H](O)[C@H](O)[C@@H]1O` (stereo partly drawn) [D-Tagatose], the DuctApe activity index is 0. In the case of `NCCCC[C@H](N)C(=O)O` [L-Lysine], the DuctApe activity index is 0. As to `N[C@@H](Cc1c[nH]cn1)C(=O)O` [L-Histidine], the DuctApe activity index was 0. As for `CC(=O)C(=O)O` [Pyruvic acid], the DuctApe activity index is 3 (active). In the case of `O=C(O)[C@@H]1C[C@@H](O)CN1` [Hydroxy-L-Proline], the DuctApe activity index was 0.

Consider `O=C1CC[C@@H](C(=O)O)O1` [a-Hydroxyglutaric acid-g-Lactone], for which the DuctApe activity index was 1.

Consider `C[C@@H](N)C(=O)O` [D-Alanine], for which the DuctApe activity index is 0. The same measure, in the same setting: for `C[C@@H]1OC(O)[C@H](O)[C@H](O)[C@H]1O` (stereo partly drawn) [L-Rhamnose] the value was 3 (active); for `O=c1[nH]cnc2c1ncn2[C@@H]1O[C@H](CO)[C@@H](O)[C@H]1O` [Inosine], 1; for `O=C(O)[C@@H]1CCCN1` [L-Proline], 0. Take `O=P(O)(O)OC[C@H]1OC(O)(CO)[C@@H](O)[C@@H]1O` (stereo partly drawn) [D-Fructose-6-Phosphate]: the DuctApe activity index is 3 (active).

As for `C[C@@H](O)CC(=O)O` [b-Hydroxybutyric acid], the DuctApe activity index is 0. Still for that read-out and setting: the same measure for `CCCCCCCC/C=C\CCCCCCCC(=O)OCCOCC(OCCO)C1OCC(OCCO)C1OCCO` (stereo not given) [Tween 80]: 0; for `O=C(O)[C@H](O)[C@@H](O)[C@H](O)[C@H](O)CO[C@H]1O[C@H](CO)[C@H](O)[C@H](O)[C@H]1O` [Melibionic acid]: 0. Still for that read-out and setting: the same measure for `OC[C@H]1O[C@@H](Oc2ccc(O)cc2)[C@H](O)[C@@H](O)[C@@H]1O` [Arbutin]: 3 (active); for `NCCCCN` [Putrescine]: 0.

The assay is the same for the next values; noted with them: nutrient role (plate category): nitrogen.
In the case of `N[C@@H](CS)C(=O)O` [L-Cysteine], the DuctApe activity index was 0. Same read-out and setting: the same measure for `CC(C)C[C@H](N)C(=O)O` [L-Leucine]: 0; for `N[C@@H](CC(=O)O)C(=O)O` [L-Aspartic acid]: 0; for `CSCC[C@H](NC(=O)CN)C(=O)O`: 0.

`NCCCC[C@H](N)C(=O)O` [L-Lysine]: the DuctApe activity index was 0. For the compound `N[C@@H](Cc1c[nH]cn1)C(=O)O` [L-Histidine], the DuctApe activity index was 0.

Turning to `C[C@@H](N)C(=O)O` [D-Alanine], the DuctApe activity index was 0. `NC(=O)NCCC[C@H](N)C(=O)O` [L-Citrulline]: the DuctApe activity index was 0.

In the case of `O=c1[nH]cnc2c1ncn2[C@@H]1O[C@H](CO)[C@@H](O)[C@H]1O` [Inosine], the DuctApe activity index is 0.

Take `O=C(O)[C@@H]1CCCN1` [L-Proline]: the DuctApe activity index is 0.

In the case of `NC(N)=O`, the DuctApe activity index was 0. On the same count and under the same terms, the same measure for `NCCCCN` [Putrescine]: 0.

Staying with this assay, now noted: nutrient role (plate category): phosphate & sulphur.
For `N[C@@H](CS)C(=O)O` [L-Cysteine], the DuctApe activity index is 0. For `N[C@@H](COP(=O)(O)O)C(=O)O` [O-Phospho-L-Serine], the DuctApe activity index was 2.

With `CSCC[C@H](NC(=O)CN)C(=O)O`, the DuctApe activity index is 1. For `O=S(=O)(O)CCO` [2-Hydroxyethane Sulfonic acid], the DuctApe activity index was 1. On to `N[C@H](CS)C(=O)O` [D-Cysteine], for which the DuctApe activity index was 1. Still for that read-out and setting: for `O=C(O)COP(=O)(O)O` [Phospho-Glycolic acid] the value was 1.
